Among all 290,000 compounds or so, about 3,000 (1%) were called active. The sample holds actives, similar compounds and a random draw of the others, so the mix is not that of the screen. Unmarked numbers belong to inactive results. Rule as the data show it: active = inhibition mostly above about 36% (no sharp cut-off); inactive = mostly below about 34%.
Assay: inhibition of NOD1-driven NF-kB reporter – cell-based, luminescence, uHTS, primary screen (AID 1578);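 also: HEK-293T reporter cells stimulated with the NOD1 agonist gamma-tri-DAP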
Settings: NOD1-driven NF-kB luciferase reporter cells, at 4 µM, stronger effect = higher value
With O=S1(=O)CCOCCCN1Cc1cccc(F)c1 the inhibition was -39.7%. In the case of CCN1CNC(=S)N(c2cccc(C)c2)C1, the inhibition is reported as -5.8%. In the case of CCOC(=O)Cn1cncc1-c1ccc([N+](=O)[O-])cc1, the inhibition is reported as 10.5%. With Cc1cc(C2=NNC(=NC3CC3)SC2)c(C)n1Cc1ccco1 the inhibition was 90.4% (active). Molecule Oc1ccc(Nc2ncnc3ccccc23)cc1 has an inhibition of 4.4%. In the case of Cc1cccc(C(=O)Nc2ccc(C(=O)Nc3ccc(O)cc3)cc2)c1, the inhibition is reported as -22.1%. Work on Fc1ccccc1C1c2[nH]c3ccccc3c2CCN1CCCn1cccn1 (stereo not given) yielded an inhibition of 43.5%. In the case of COc1ccc(CNC(=O)C(c2ccco2)N(Cc2cccs2)C(=O)Cc2cccs2)cc1 (stereo not given), the inhibition is reported as 2%. Molecule Cc1ccc(NC(=O)COC(=O)C(NS(=O)(=O)c2ccc(Cl)cc2)C(C)O)c(Br)c1 (stereo not given) has an inhibition of -22.2%. For O=S(=O)(c1ccccc1)N(Cc1ccccc1)c1ccccn1, the inhibition was -18.3%. With Cn1c(-c2ccccc2)cnc1SCC(N)=O the inhibition was 0.4%. For CCN1CCN(Cc2ccc(NC(=O)c3ccc(C)c(NC(=O)c4cccc(-c5cn[nH]c(=O)c5)c4)c3)cc2C(F)(F)F)CC1, the inhibition was 72% (active). In the case of Cc1[nH]n(-c2ncc(-c3ccc(Cl)cc3)s2)c(=O)c1C(c1ccc(Cl)cc1)C(C#N)C#N (stereo not given), the inhibition is reported as 67.3% (active). With Cc1ccc(NC(=O)c2cc(-n3cnnc3)ccc2Cl)cc1 the inhibition was -21.5%. With O=[N+]([O-])C(=c1ccc2c(c1)N1C3=C(CCCC3)CC3CCCCC31N=2)[N+](=O)[O-] (stereo not given) the inhibition was 0.7%. Work on COc1ccc(C)cc1NS(=O)(=O)c1ccc(-c2cnc(C3CC3)o2)cc1 yielded an inhibition of 25.1%. COCCn1c(-c2ccc(OC)cc2)cnc1SCC(=O)Nc1cccc2ccccc12 showed an inhibition of -37.9%. With CCCCC(=O)N/N=C(/C)C1=C(C)C(C)(C)OC1=O the inhibition was -20.4%. In the case of C=CCc1cc(S(=O)(=O)c2ccc(O)c(CC=C)c2)ccc1O, the inhibition is reported as 47.4% (active). Work on COc1cc(C2c3[nH]c4ccccc4c3C[C@@H]3C(=O)N(Cc4ccco4)CC(=O)N23)cc(OC)c1OC (stereo not given in full) yielded an inhibition of -4.3%. CCCCN=C1NN=C(c2ccc3c(c2)OCCO3)CS1 showed an inhibition of 14.8%. For CN(C)c1ccc(/C=C2\SC(=O)N(CCc3nnc(N)s3)C2=O)cc1, the inhibition was 68% (active). For CCOC(=O)c1ccccc1NC(=O)c1cn(-c2ccc(C)c(C)c2)c(=O)c2ccccc12, the inhibition was 48%. In the case of N#Cc1ccc(-c2nc3cc(C#N)c(C#N)cc3nc2-c2ccccc2)cc1C#N, the inhibition is reported as 48.5% (active). In the case of Fc1ccccc1/C=C1\CCCC2=C1Nc1ncnn1C2c1ccccc1F (stereo not given), the inhibition is reported as 91% (active). For O=S(=O)(O)c1nc2ccccc2n1Cc1ccccc1, the inhibition was 82.8% (active). Work on CCOc1ccc(N(CC)C(=O)Cc2c(C(=O)O)n(C)c3ccccc23)cc1 yielded an inhibition of -11.1%. For CCSC(=S)c1c(C)[nH]n(-c2ccccc2)c1=O, the inhibition was 1.7%. For C#CC(=O)N(c1ccc(OC)c(OC)c1)C(C(=O)NC1CCCC1)c1cccs1 (stereo not given), the inhibition was 79.9% (active). For COc1ccc(C(=O)/C=C/c2cc(OC)c(O)c(OC)c2)c(F)c1, the inhibition was 93.6% (active). COc1ccc(CN2CCC(n3nccc3NC(=O)c3ccc4c(c3)OCO4)CC2)cc1C gave an inhibition of -12.5%. COc1ccc2c(c1)c1nc3n(c(=O)c1n2CC(=O)Nc1ccccc1)CCS3 gave an inhibition of -17.5%. Molecule O=S(=O)(Nc1nc(-c2ccccc2)cs1)c1cc(Cl)ccc1Cl has an inhibition of 40.9%. Work on COc1ccc(NC(=O)N2CCC(O)(c3cccnc3)CC2)c(OC)c1 yielded an inhibition of 15.9%. In the case of CC(C)c1ccc(C(O)c2nc3ccccc3n2C)cc1 (stereo not given), the inhibition is reported as 76.4% (active). N#C/C(=C\c1ccc(OCC(N)=O)cc1)c1ccccc1 showed an inhibition of -59.4%. Work on O=C(Nc1ccc(C(=O)N2CCOCC2)cc1)Nc1cccc(Cl)c1 yielded an inhibition of -21.7%. Molecule CC(C)C[C@H](NC(=O)OC(C)(C)C)c1n[nH]c(=S)n1N has an inhibition of -16.1%. CC(C)CC(=O)N/N=C/c1c(N)n(C)c(=O)n(C)c1=O gave an inhibition of -7.7%. For Nc1ncc2c(n1)-c1cc(Cl)ccc1SC2, the inhibition was -6.1%. For Cc1cc(C)nc(NC(=O)c2ccc(C)o2)n1, the inhibition was -48.4%. In the case of CCc1ccc(NC(=O)C(=O)NCCN2CCN(Cc3ccc([N+](=O)[O-])cc3)CC2)cc1, the inhibition is reported as 12.5%. Work on O=C(CN1C(=O)/C(=C/c2ccccc2F)Sc2ccccc21)NCCCN1CCOCC1 yielded an inhibition of -19.9%. In the case of Cc1cc(NC(=O)OC2CCCCC2)ccc1[N+](=O)[O-], the inhibition is reported as -54.1%. O=C(Nc1ccc(S(=O)(=O)N2CCCC2)cc1)c1cc(=O)c2ccccc2o1 showed an inhibition of -3.6%. Cc1ccc(C)c(OC(=O)c2cccnc2)c1 gave an inhibition of -20.5%. With O=C(C1CCN(Cc2cn[nH]c2-c2ccc(F)cc2F)CC1)N1CCOCC1 the inhibition was -5.7%. Molecule NC(=O)COC(=O)C1CSC2(c3ccc(F)cc3)CCC(=O)N12 (stereo not given) has an inhibition of -7.5%. Work on COc1ccc(C(=O)/C=C/C(=O)N(Cc2ccc(F)cc2)C(C(=O)NC2CCCCC2)c2ccncc2)c(O)c1 (stereo not given) yielded an inhibition of -6.1%. Molecule O=C(COC(=O)C12CC3CC(CC(C3)C1)C2)Nc1ccccc1F has an inhibition of -23.3%. With CCOc1ncccc1C(=O)Nc1cccc(-c2nnc3n2CCCCC3)c1 the inhibition was -22.1%. N#C/C(=C(/O)c1ccccc1F)c1nc2cc(C(F)(F)F)ccc2s1 gave an inhibition of -28.9%. With CCn1c(Cl)c(C=O)s/c1=N\S(=O)(=O)c1ccccc1 the inhibition was 34% (active). For CCCCOCCCNC1=NCCCCC1, the inhibition was -5.9%. Molecule Cn1cc(Br)c(C(=O)n2cc(Br)cn2)n1 has an inhibition of -7.4%. In the case of CC1(C)CC(=O)c2sc(NC(=O)CCS(=O)(=O)c3ccccc3)nc2C1, the inhibition is reported as 71% (active). For CCCCCc1cc(=O)oc2c(C(CCN3CCCCC3)c3ccc4c(c3)OCO4)c(OC)cc(OC)c12 (stereo not given), the inhibition was 2.9%. With O=C(O)c1ccccc1C(=O)Nc1ccc(Br)c(C(F)(F)F)c1 the inhibition was -11.4%. Work on COc1ccc(-c2c3c(nc4sc5c(=O)[nH]c(C)nc5c24)CCC3)cc1 yielded an inhibition of -23.6%. With CCn1cc(C(=O)OCC(=O)c2cc(C)n(-c3ccccc3F)c2C)c(=O)c2ccc(C)nc21 the inhibition was 10.8%. For COc1ccc(S(=O)(=O)N2CCC(NC(=O)c3cccc(F)c3)CC2)cc1, the inhibition was -7.7%. With Cc1cccc(C)c1NC(=S)NCCc1ccc(O)c(O)c1 the inhibition was -28.1%. With CC(=O)Nc1ccc(OCc2cccc3ccccc23)cc1 the inhibition was 29.7%. Work on CCOC(=O)c1c(C)[nH]c(C)c1-c1ccccc1OC yielded an inhibition of 13.9%. Work on Cc1ccc(OCc2nnc(SCC(N)=O)n2N)cc1 yielded an inhibition of -1.8%.

Source: PubChem BioAssay AID1578 (Sanford-Burnham Center for Chemical Genomics, 2009)
